Rows were chosen to be rich in hits. Some 0.95% of all compounds tested hit in one or more screens of this group.
LmPK inh = blocks Leishmania mexicana pyruvate kinase activity. Q27686. purified LmPK, Kinase-Glo ATP luminescence, 1 h. Potency, µM (top dose mostly 57.5 µM), for inactives: at the top dose activity change, negative = inhibition, usual class: inhibitors. actives 0.37% (n = 290,000)
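ATP generated from ADP (0.1 mM) and PEP (0.5 mM) by 0.1 nM LmPK over 1 h at room temperature (pH 7.2 imidazole buffer) was detected by coupled luciferase luminescence. Values were normalized to uninhibited and no-enzyme wells.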
Giardia FBPA inh-1 = inhibitors of Giardia lamblia fructose-1,6-bisphosphate aldolase. A8B2U2. purified Giardia FBPA. Potency, µM (top dose mostly 59.6 µM), for inactives: at the top dose activity, negative = inhibition, hits mostly inhibitors. actives 0.71% (n = 290,000). AID 2451; note: nearly all actives have a fitted effect of over 55% in size
Target sequence (A8B2U2 whole entry, looked up): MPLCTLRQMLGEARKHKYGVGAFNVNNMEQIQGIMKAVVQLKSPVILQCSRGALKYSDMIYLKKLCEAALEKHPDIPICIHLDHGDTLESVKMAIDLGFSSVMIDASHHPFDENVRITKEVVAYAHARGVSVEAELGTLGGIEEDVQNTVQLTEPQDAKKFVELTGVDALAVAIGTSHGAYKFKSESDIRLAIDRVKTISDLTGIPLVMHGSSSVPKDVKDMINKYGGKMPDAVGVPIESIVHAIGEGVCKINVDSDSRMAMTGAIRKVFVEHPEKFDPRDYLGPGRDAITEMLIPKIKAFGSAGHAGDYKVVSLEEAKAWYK
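40 nM FBPA preincubated 10 min at RT with compound (up to 57.5 uM final), then substrate plus GAPDH/TPI/NAD/arsenate coupling and diaphorase/resazurin added. Fluorescence read after 20 min at RT, 525/598 nm.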
Tb PYK inh = blocks Trypanosoma brucei pyruvate kinase. Potency, µM (titrated, usually from 76.8 µM), without a hit: at the highest dose activity, negative = inhibition, actives largely listed as inhibitors. actives 0.12% (n = 410,000). Q57TT1. TbPYK enzyme, Kinase-Glo Plus ATP luminescence, 45 min; note: nearly all actives have a fitted effect of over 50% in size
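Assay buffer: 50 mM TEA pH 7.2, 100 mM KCl, 10 mM MgCl2, 0.05% BSA, 0.01% Tween-20. Pyruvate kinase from T. brucei plus substrate met compound, then ADP (130 uM final). Luminescence was read post 45 min RT.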
RE007 growth inh = less growth of the S. pombe RE007 Vpr strain | AID 651644 | actives 0.21% (n = 360,000) | Potency, µM (series often up to 92.2 µM), without a hit: at the highest dose activity change, negative = less growth, hits mostly inhibitors | S. pombe RE007 Vpr strain, BacTiter-Glo ATP luminescence, 24 h; active = well fitted falling curve with a large enough effect; inconclusive = small, poorly fitted or top-dose-only effect; inactive = no such curve, though single readings can be large or run the other way; note: nearly all actives have a fitted effect of over 50% in size
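Fission yeast RE007 carrying one integrated HIV-1 vpr copy, seeded at OD 0.01 in PMG+AL medium with 23 nL pinned compound. Grown 24 h at 30 degrees; viability read by BacTiter-Glo luminescence after 5 min.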
Giardia growth = Giardia lamblia growth inhibition; shares compounds with Giardia FBPA inh-1; Giardia lamblia trophozoite growth inhibition; Potency, µM (highest dose often 57.5 µM), for inactives: at the top dose activity change, negative = inhibition, hits mostly inhibitors; actives 5% (n = 1,500);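 note: trophozoites exposed to compound for 48 h at 37 °C; nearly all actives have a fitted effect of over 70% in size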
Mammalian tox = counter-screen for Giardia aldolase inhibitors: mammalian cell toxicity; mammalian cell viability counter-screen, qHTS; Potency, µM (series often up to 57.5 µM), inactives show at the highest dose viability change, negative = toxicity, most hits filed as inhibitors; actives 4% (n = 1,500); shares compounds with Giardia FBPA inh-1;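 note: Chinese hamster ovary cells used as mammalian cytotoxicity surrogate; viability measured as cellular ATP by luminescence; compound exposure lasted 48 h before reading; nearly all actives have a fitted effect of over 60% in size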
Giardia FBPA inh-2 = confirmation of Giardia fructose-bisphosphate aldolase inhibitors; shares compounds with Giardia FBPA inh-1; Potency, µM (series often up to 57.5 µM), for the others: top-dose activity change, negative = inhibition, actives largely listed as inhibitors; purified Giardia aldolase enzyme activity, qHTS; actives 5% (n = 1,500); note: nearly all actives have a fitted effect of over 45% in size
Rabbit FBPA inh = blocks rabbit muscle aldolase in Giardia aldolase selectivity test; shares compounds with Giardia FBPA inh-1; Rabbit muscle FBPA enzyme inhibition, selectivity counter-screen; Potency, µM (series often up to 57.5 µM), without a hit: at the highest dose activity, negative = inhibition, actives largely listed as inhibitors; actives 4% (n = 1,500); AID 2794; note: nearly all actives have a fitted effect of over 60% in size
Target sequence (P00883 whole entry, looked up): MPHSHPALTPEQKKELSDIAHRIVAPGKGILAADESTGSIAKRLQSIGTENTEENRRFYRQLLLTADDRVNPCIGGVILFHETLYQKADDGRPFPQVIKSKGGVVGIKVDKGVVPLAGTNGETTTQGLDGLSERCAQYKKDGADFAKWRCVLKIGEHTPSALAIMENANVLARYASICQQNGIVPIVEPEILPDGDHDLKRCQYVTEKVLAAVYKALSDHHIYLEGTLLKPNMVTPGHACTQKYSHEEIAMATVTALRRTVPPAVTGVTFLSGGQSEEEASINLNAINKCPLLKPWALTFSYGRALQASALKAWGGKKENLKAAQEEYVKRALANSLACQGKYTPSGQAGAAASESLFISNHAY
GAPDH coupling = counter-screen for Giardia aldolase inhibitors: GAPDH coupling enzyme; shares compounds with Giardia FBPA inh-1; Potency, µM (highest dose often 57.5 µM), for the others: at the top dose activity change, negative = inhibition, hits mostly inhibitors; GAPDH coupling enzyme counterscreen, biochemical, qHTS; actives 6% (n = 1,500); note: nearly all actives have a fitted effect of over 55% in size
Starred values were filed as active, the others as inactive; ? = inconclusive; nt = not tested or not shown; [ ] = dose if it differs, or a comment. Unless noted, calls come from the whole dose curve; as a rule, active = well fitted curve in the direction sought with a large enough effect; inconclusive = small, poorly fitted or top-dose-only effect, or another doubt; inactive = no such curve, though single readings can be large; an effect the other way counts as inactive or inconclusive. % is set by controls: 0 for no effect and ±100 for the full control effect; potency is the fitted concentration of half-maximal effect.

SMILES	LmPK inh	Giardia FBPA inh-1	Tb PYK inh	RE007 growth inh	Giardia growth	Mammalian tox	Giardia FBPA inh-2	Rabbit FBPA inh	GAPDH coupling
COc1cc(C(=O)O/N=C2\C=CC(=O)C=C2C)cc(OC)c1OC	-3%	4µM*	-18%	-15%	-13%[38.3 µM]	?	28µM*	32µM*	32µM*
COc1ccc(Br)cc1CNc1ccccc1	-4%	28µM*	-3%	15%	?	-2%	-5%	-6%	0%
COc1cccc(C(NC(C)=O)c2nc(-c3cccc(NC(C)=O)c3)cs2)c1 (stereo unspecified)	nt	nt	0%	12%	nt	nt	nt	nt	nt
CCN(CC)CCCNC1=C(Cl)C(=O)c2ccccc2C1=O	-6%	18%	-6%	?	nt	nt	nt	nt	nt
Cc1cc(C)c(S(=O)(=O)/N=C2/C=C(Sc3ncn[nH]3)C(=O)c3ccccc32)cc1C	7.9µM*	0.79µM*	5.6µM*	?	14µM*	20µM*	6.3µM*	7.1µM*	5µM*
Cc1nccn1CCOc1ccc(Cl)cc1	-7%	25µM*	-4%	5%	-16%[10.4 µM]	11%	0%	2%	8%
COc1cccc(NC(=S)NC(=O)c2cccnc2)c1	-7%	3.5µM*	-7%	0%	-58%[38.3 µM]	-10%	0%	-4%	2%
O=C(Nc1nnc(S(=O)(=O)N2CCOCC2)s1)c1ccc(F)cc1	-1%	16µM*	3%	11%	?	-5%	?	?	40µM*
Cc1nnc(N/N=C\c2ccc(-c3cccc(C(=O)O)c3)o2)n1N	-3%	8.9µM*	-9%	-26%	-53%	-6%	?	?	?
CNCCCNC(=O)c1ccc(/C=N/O)nc1	2%	16µM*	-11%	7%	60%	-6%	1%	8%	4%
OCC1OC(n2cnc3c(=S)nc[nH]c32)CC1O (stereo unspecified)	nt	nt	-26%	2%	nt	nt	nt	nt	nt
O=C1CC2(CCCCC2)CC(=O)N1CCc1ccccc1	nt	nt	13%	12%	nt	nt	nt	nt	nt
NCCCCC(NC(=O)C1CCCN1C(=O)C1CSSCC(N)C(=O)NC(Cc2ccccc2)C(=O)NC(Cc2ccccc2)C(=O)NC(CCC(N)=O)C(=O)NC(CC(N)=O)C(=O)N1)C(=O)NCC(N)=O (stereo unspecified)	nt	nt	5%	nt	nt	nt	nt	nt	nt
COc1ccc(-c2nnc(SCC(=O)c3ccc([N+](=O)[O-])cc3)o2)cc1OC	nt	nt	-4%	nt	nt	nt	nt	nt	nt
CCOc1ccc(CCNC(=O)CCc2cn(Cc3ccc(C)cc3)c3ccccc23)cc1	nt	nt	-2%	nt	nt	nt	nt	nt	nt
O=C(c1ccc2c(c1)OCO2)N1CCCC1	1%	5%	2%	17%	nt	nt	nt	nt	nt
Nc1ccc2nc(Cc3ccccc3)[nH]c2c1	0%	16µM*	-6%	-10%	-6%[10.4 µM]	-8%	-16%	-9%	-3%
CCN1C(=NCC(C)C)N[C@@H](c2cccc(C(F)(F)F)c2)C(C(=O)OC)=C1C	-8%	23%	-1%	-16%	nt	nt	nt	nt	nt
C[C@H](NC(=O)c1ccccc1)C(=O)Nc1nc(-c2ccccn2)cs1	-2%	5.6µM*	-8%	1%	?	-14%	1%	-3%	-3%
O=C(CN1C(=O)COc2ccc(S(=O)(=O)N3CCOCC3)cc21)NCc1ccc(F)cc1	nt	nt	1%	nt	nt	nt	nt	nt	nt
COc1cccc(C(O)c2nc(-c3ccc(F)c(Cl)c3)cs2)c1 (stereo unspecified)	nt	nt	4%	?	nt	nt	nt	nt	nt
c1ccc2c(CCC3CCNCC3)c[nH]c2c1	nt	nt	5%	nt	nt	nt	nt	nt	nt
Cc1ccc(S(=O)(=O)Nc2ccc(Br)cc2C(NCC(=O)O)c2ccccc2)cc1 (stereo unspecified)	10%	19%	-1%	7%	nt	nt	nt	nt	nt
Cc1cccc(S(=O)(=O)c2cn(Cc3ccc(F)cc3)c3cc(N4CCCCC4)c(F)cc3c2=O)c1	nt	nt	2%	nt	nt	nt	nt	nt	nt
CC(=O)c1ccc(N=Nc2c(C)[nH]n(-c3ccccc3)c2=O)cc1	-2%	7.1µM*	1%	0%	?	-2%	5%	4%	5%
SMILES	LmPK inh	Giardia FBPA inh-1	Tb PYK inh	RE007 growth inh	Giardia growth	Mammalian tox	Giardia FBPA inh-2	Rabbit FBPA inh	GAPDH coupling
COc1cc(C(=O)NC(=S)N2CCCCCC2)cc(OC)c1OC	1%	16µM*	-7%	-21%	?	-6%	-3%	3%	10%
NS(=O)(=O)c1ccc(NC(=S)NC(=O)c2ccc(Br)o2)cc1	-4%	18µM*	-12%	-4%	7%[10.4 µM]	0%	-3%	6%	6%
COc1ccc(S(=O)(=O)N(C)C[C@H]2OCc3cn(nn3)CCCC(=O)N([C@@H](C)CO)C[C@@H]2C)cc1	nt	nt	4%	-4%	nt	nt	nt	nt	nt
COCCn1c(NC(=S)NC(=O)C2CC2)cc(=O)[nH]c1=O	-5%	7.1µM*	0%	1%	24%	4%	1%	-1%	14%
CNc1ncncc1-c1ccccc1C	nt	1%	nt	nt	nt	nt	nt	nt	nt
CSc1ccccc1NC(=O)CN(C)Cc1cccc(Cl)c1	6%	22µM*	17%	-21%	9%	17%	5%	4%	11%
COc1ccc(NC(=O)c2ccco2)cc1NC(=O)c1ccco1	-1%	5%	1%	2%	nt	nt	nt	nt	nt
CC1CCCCN1S(=O)(=O)c1ccc(C(=O)Nc2nnc(-c3ccco3)o2)cc1 (stereo unspecified)	8%	?	3%	?	nt	nt	nt	nt	nt
NC(=O)c1ccc(-c2ccc(Br)cc2)o1	-3%	-1%	-2%	-11%	nt	nt	nt	nt	nt
CS(=O)(=O)c1ccc2nc(NC(=O)CN3CCOCC3)sc2c1	4%	4.5µM*	0%	9%	?	-4%	2%	6%	3%
O=c1cc(O)c2sc(Nc3ccc(F)c(Cl)c3)nc2[nH]1	-1%	2µM*	-18%	-6%	0%[10.4 µM]	4%	?	?	?
CCC(CC)C(=O)N(C)c1c(C)nc2c(OCc3ccc(C#N)cc3)cccn12	nt	nt	9%	-21%	nt	nt	nt	nt	nt
Cc1cc(C)nc(N/N=C/c2ccc(Cl)cc2)n1	6%	11µM*	-4%	-17%	-23%	5%	3%	2%	-5%
NC(=O)c1ccccc1N/C=C/C(=O)c1ccco1	?	-4%	-4%	-8%	nt	nt	nt	nt	nt
CC1(C)CC(NC(=S)Nc2ccc(S(N)(=O)=O)cc2)CC(C)(C)N1	-10%	8.9µM*	-4%	35%	18%[38.3 µM]	-2%	-7%	-4%	-3%
CN(CC(=O)Nc1ccc(F)cc1)C(=O)COC(=O)c1cc([N+](=O)[O-])ccc1N1CCOCC1	nt	nt	0%	-3%	nt	nt	nt	nt	nt
